Assay outcomes as filed in PubChem BioAssay.
The list is not random: actives were taken first. Their share in the collection is about 21%.
Shiga toxin inh = Shiga toxin inhibition; inhibition, % at 38.7 µM; 9.2% of 290,000 active; Vero cells, Shiga toxin protein synthesis inhibition reporter; in the data active = inhibition mostly above about 28%, no sharp cut-off; inactive = mostly below about 43%; also: 0% is about no effect
Pf growth 48h = inhibits P. falciparum growth in the first generation, 48 h | 5.9% of 310,000 active | P. falciparum luciferase growth in erythrocytes, 48 h | Potency, µM (titrated, usually from 28.7 µM), for inactives: at the top dose activity change, negative = inhibition, hits mostly inhibitors; active = well fitted inhibition curve with a large enough effect; inconclusive = small, poorly fitted or top-dose-only effect, or another doubt; inactive = no such curve, though single readings can be large or run the other way; also: potency is read from the fitted curve at half-maximal effect; % is scaled to controls: 0 for no effect and ±100 for the full control effect
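In quantitative HTS format, infected erythrocytes bearing luciferase-reporter parasites were treated for a single generation at 37 C. Luminescence after adding detection reagent served as the growth measure.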
Cycloheximide cs = affects cycloheximide protein synthesis inhibition readout, counter-screen; max response, %; 12% of 300,000 active; cell reporter, cycloheximide protein synthesis inhibition counterscreen; AID 2314; in the data active = max response mostly above about 13%, no sharp cut-off; inactive = mostly below about 14%; also: read at 38.3 µM for the half of the compounds with a filed dose; 0% is about no effect
Pf growth 96h = P. falciparum growth inhibition at 96 hour, primary screen for plastid delayed-death inhibitors | Potency, µM (top dose mostly 28.7 µM), inactives show at the highest dose activity change, negative = inhibition, usual class: inhibitors | P. falciparum luciferase reporter growth, 96 h | AID 504834 | 6.9% of 320,000 active; active = well fitted inhibition curve with a large enough effect; inconclusive = small, poorly fitted or top-dose-only effect, or another doubt; inactive = no such curve, though single readings can be large or run the other way; also: potency is read from the fitted curve at half-maximal effect; % is scaled to controls: 0 for no effect and ±100 for the full control effect
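P. falciparum expressing integrated firefly luciferase, in erythrocytes at 2% hematocrit, 0.05% parasitemia, incubated with compounds 96 h at 37 C, 5% CO2. Growth inhibition read as loss of luminescence; two-generation exposure targets delayed-death apicoplast inhibitors.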
NS1 inh = inhibitors of influenza NS1 protein function | Potency, µM (titrated, usually from 46.1 µM), without a hit: top-dose activity, positive = more growth | 0.4% of 270,000 active | AID 2326; also: potency is read from the fitted curve at half-maximal effect; actives are rising curves; nearly all actives have a fitted effect of over 50% in size
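S. cerevisiae expressing influenza A NS1, grown in glucose, washed, then diluted 1:100 into pH 6.0 -URA galactose medium with 23 nl compound. Growth recovery read as OD600; NS1-free strain serves as control.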
SARS PLP yeast = inhibitors of SARS-CoV papain-like protease in yeast. 0.19% of 330,000 active. S. cerevisiae expressing SARS-CoV PLpro, growth rescue. Potency, µM (series often up to 32.9 µM), without a hit: at the top dose activity, positive = growth rescue, actives largely listed as activators; also: potency is read from the fitted curve at half-maximal effect; 0% is about no effect; nearly all actives have a fitted effect of over 55% in size
* = called active by the depositor; i = inactive; u = inconclusive; x = not tested or not shown; ! = a repeat was not active; [ ] = dose if it differs, or a comment. Unless noted, calls follow the shape of the full dose curve.

SMILES	Shiga toxin inh	Pf growth 48h	Cycloheximide cs	Pf growth 96h	NS1 inh	SARS PLP yeast
C[C@]12CCC(=O)C=C1CC[C@@H]1[C@@H]2[C@@H](O)C[C@@]2(C)[C@H]1CC[C@]2(O)C(=O)COC(=O)CCC(=O)O	3	13µM*!	1	12µM*!	0%	-5%
CN(C)S(=O)(=O)N1CCCC(C(=O)c2ccc(-c3ccccc3)c(F)c2)C1 (stereo not given)	35*	u	15*	26%	-10%	-2%
CNC(=O)COC(=O)c1c2c(nc3ccccc13)CCC2	-7	13µM*	-1	u	-1%	-1%
COc1ccc(C(=O)NCc2cccs2)cc1S(=O)(=O)N1CCOCC1	-5	u	6	4.1µM*	x	0%
NS(=O)(=O)c1ccc(-c2ccc([As](=O)(O)O)cc2)cc1	x	x	x	x	-3%	x
COc1ccccc1Cn1c(-c2ccco2)nc2nc3ccccc3nc21	x	x	x	x	-31%	x
COC(=O)C(O)(c1ccc(NC(=O)c2ccccc2)cc1)C(F)(F)F (stereo not given)	103*	72%	51*	74%	3%	-2%
OCCN1CCN(CC(O)COc2ccc(C34CC5CC(CC(C5)C3)C4)cc2)CC1 (stereo not given)	-2	u	8	12µM*	-1%	-9%
CC(C)C1=CC2=CC[C@@H]3[C@](C)(CCC[C@@]3(C)C(=O)O)[C@H]2CC1	x	-11%	x	u	x	x
CCc1nnc(NS(=O)(=O)c2ccc(NC(=O)Nc3ccc(OC)cc3)cc2)s1	-6	34%	-1	u	u	0%
O=C(Nc1ccccc1)N1CCc2ccccc21	71*	i	37*	5%	-10%	-23%
CC(Nc1nc(N2CCCCC2)nc2ccccc12)c1ccccc1 (stereo not given)	-4	x	3	u	-33%	4%
CC1=Nc2cc(C(=O)O)ccc2Sc2ccc(C)cc21	36	-5%	20*	u	x	4%
Cn1c2ccccc2c2cc(/C=C(\NC(=O)c3ccccc3)C(=O)O)ccc21	-4	9%	1	38%	1%	1%
COC(=O)c1ccc(NC(=O)CCN2C(=O)C3C4CCC(C4)C3C2=O)cc1 (stereo not given)	4	25%	9	u	-1%	3%
O=C(COc1ccc(S(=O)(=O)N2CCOCC2)cc1Cl)NCC1CCCO1 (stereo not given)	-3	2%	-8	u	1%	1%
O=C(O)C1=C(C(=O)Nc2ccc(F)c(Cl)c2)CCCC1	-6	4%	7	-1%	-7%	-2%
COC(c1ccccc1)c1nnc(CCC(=O)NCCC(C)C)o1 (stereo not given)	-3	9%	-1	-22%	0%	-1%
CC1Cc2ccccc2N1CC(=O)Nc1ccc(N2CCOCC2)cc1 (stereo not given)	-14	-13%	8	-13%	x	5%
COc1ccc(Cc2nc3ccc(C(=O)N4CCCC4)cc3o2)cc1OC	36*	u	13	0%	1%	9%
Cc1ccnc(N(C(=O)c2cccs2)C(=O)c2cccs2)c1	71*	168%	42*	11%	0%	-8%
O=C(NCc1ccccc1CN1CCCC1)c1cccc(S(=O)(=O)N2CCOCC2)c1	x	-27%	x	u	x	0%
Cc1cccc(CCNC(=O)CCS(=O)(=O)c2cc3c(cc2C)NC(=O)CO3)c1	-2	7%	-2	u	-8%	-2%
COc1ccccc1-n1c(C)nnc1SCC(N)=O	-8	11%	-1	4%	-1%	2%
Cc1csc(-c2coc3cc(O)cc(C)c3c2=O)n1	108*	136%	30*	116%	-32%	-6%
SMILES	Shiga toxin inh	Pf growth 48h	Cycloheximide cs	Pf growth 96h	NS1 inh	SARS PLP yeast
COc1ccc(Cl)cc1NC(=S)NNC(=O)c1cccs1	43*	u	23*	u	-3%	0%
CCCC(c1nnnn1C1CCCCC1)N1CCN(C(=O)c2ccco2)CC1 (stereo not given)	-1	3.7µM*	-10	11%	-3%	x
C=C1N[C@]2(C(=O)COC(C)=O)[C@@H](C[C@H]3[C@@H]4CCC5=CC(=O)C=C[C@]5(C)[C@H]4[C@@H](O)C[C@@]32C)O1	x	u	x	9.5µM*	x	x
COc1ccc(OC)c(S(=O)(=O)N2CCCCC2C(=O)N2CCN(c3ccccn3)CC2)c1 (stereo not given)	-14	12µM*	-2	25%	-5%	19%
Cn1cc([N+](=O)[O-])c(C(=O)N/N=C/c2ccccc2)n1	14	8%	0	-10%	-6%	-2%
Cc1cccc(OCCCN2C(=O)C(=O)c3cc(C)ccc32)c1	20	-7%	1	7%	-5%	-3%
Cc1nnsc1C(=O)Nc1ccc(S(=O)(=O)N2CCC(C)CC2)cc1	-6	-3%	-2	26%	-10%	1%
CCCc1[nH]n(-c2nc3ccccc3s2)c(=O)c1C=NCCCOC	37	-20%	22	-15%	-6%	-1%
C=CCSc1nnc2nc3[nH]c4c(C)cccc4c3nn12	15	u	28	x	10%	-3%
Cc1ccc2c(Cn3ccnc3)cc(=O)oc2c1C	44	-10%	15	12%	0%	1%
CCN(CC(=O)Nc1c(F)cccc1F)C(=O)C1CCN(S(=O)(=O)c2ccc(C)c(C)c2)CC1	x	u	x	-9%	x	3%
C=CCN(CC=C)C(=O)Nc1cc(OC)ccc1OC	-4	-5%	-3	31%	0%	-2%
COc1cc(CCN2C(=O)c3cccc4cccc(c34)C2=O)c(S(=O)(=O)N2CCC(C)CC2)cc1OC	13	6.6µM*	-5	u	16%	-11%
COC(=O)c1c(C)cc(C)n2c1nc1ccccc12	-9	12%	15	7.4µM*	-16%	0%
COC(=O)c1cc(OC)c(OC)cc1N1C(=O)CC(C)(C)CC1=O	-4	4%	-1	38%	-1%	-1%
COCCn1c(C)c(C)c(S(=O)(=O)c2ccccc2)c1N	-4	-17%[0.00184 µM]	-2	10%	5%	-1%
C/C=C(/C)C(=O)Nc1cccc(C2=NOC3(C2)C[C@H](C(N)=O)N(C(=O)Cc2ccc([N+](=O)[O-])cc2)C3)c1 (stereo not given in full)	-5	12µM*	-5	u	-1%	1%
COCCCn1c(SCc2ccccc2)nc2cc(OC)c(OC)cc2c1=N	-3	13µM*	-4	u	13%	-6%
Cc1c(C)n(C)c2ccc(C(=O)N3CCN(c4ccccn4)CC3)cc12	22	10µM*	-4	7%	-1%	-3%
O=C(Cn1cc(C(F)(F)F)cc(Cl)c1=O)Nc1cc(S(=O)(=O)N2CCOCC2)ccc1Cl	-1	-9%	-3	-14%	2%	9%
Cn1nnnc1SCC(=O)Nc1nc2c(s1)CCCC2	70*	x	42*	351%	6%	3%
CCOC(=O)c1ccc(COC(=O)c2cc3ccccc3oc2=O)o1	40	18%	28*	-2%	-18%	0%
CC(=O)Nc1ccc(NC(=O)/C=C/c2ccc(Cl)cc2)cc1	26*	33%	30*	u	x	0%
